BJeLR lethal – BJeLR cell viability loss; inhibition, % (no concentration beside the values); AID 1554; 300,000 compounds, 0.17% hits; BJeLR (HRASV12) viability, CellTiter-Glo ATP luminescence, 48 h; in the data active = inhibition above about 50%; inconclusive = no clear call, values can overlap the other calls
PfHsp40 rescue – compounds rescuing yeast from Plasmodium falciparum HSP40 toxicity; S. cerevisiae expressing PfHsp40, growth rescue, ATP luminescence; growth rescue, % at 12.5 µM; 340,000 compounds, 0.68% hits; in the data active = growth rescue above about 28%, passing the limit was not always enough; inconclusive = no clear call, values can overlap the other calls;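 also: yeast W303a lacking pdr1 and pdr3 grown in galactose medium; growth measured after three days at 30 °C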
Sa RN4220 lethal – kills Staphylococcus aureus RN4220; S. aureus RN4220 growth, OD600, 16 h; inhibition, % (test concentration not listed); 330,000 compounds, 0.33% hits; in the data active = inhibition above about 85%;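 also: plate controls were untreated cells for no effect and reference antibiotic for full effect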
PrP UTR inh – suppresses PrP 5' UTR mRNA reporter expression. cell-based PrP 5' UTR mRNA reporter, plate reader. inhibition, % (no concentration beside the values). 340,000 compounds, 0.35% hits. AID 488862; in the data active = inhibition above about 52%; also: 0 = median of the neutral control wells
Yp Topo-I inh – inhibitors of Yersinia pestis topoisomerase I. Y. pestis Topo-I cleavage product accumulation, plate reader. activity, % at 10 µM. 360,000 compounds, 0.064% hits. AID 504884; in the data active = activity above about 50%, passing the limit was not always enough; inconclusive = no clear call, values can overlap the other calls
ugtP null kill – growth inhibition of S. aureus ugtP deletion strain; S. aureus RN4220 ugtP deletion, OD600 growth, 16 h; growth inhibition, % (no concentration beside the values); 330,000 compounds, 0.54% hits; AID 1259309; in the data active = growth inhibition above about 68%;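 also: plate controls were untreated wells for no effect and antibiotic for full effect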
PrP UTR cherry – prion 5' UTR mRNA inhibition, cherry-pick retest; inhibition, % at 2.5 µM; 1,100 compounds, 48% hits; shares compounds with PrP UTR inh; cell-based prion protein 5' UTR reporter, plate reader; in the data active = inhibition above about 54%; inconclusive = no clear call, values can overlap the other calls
* hit, by the source's call; ? = inconclusive; . = no result given. An excerpt weighted towards active compounds, which were near 1.4% of everything screened.

SMILES	BJeLR lethal	PfHsp40 rescue	Sa RN4220 lethal	PrP UTR inh	Yp Topo-I inh	ugtP null kill	PrP UTR cherry
CCN1C(=O)C2C(c3ccc(-c4ccc5c(c4)OCO5)cc3)N[C@@](Cc3ccccc3)(C(=O)OC)C2C1=O (stereo partly drawn)	.	.	3	.	.	4	.
O=C(CNCc1ccco1)Nc1ccc(N2CCCCCC2)cc1	-5	0	0	83*	-5	9	-12
CSc1ccccc1NC(=O)C(C)N(C)CC(=O)N1CCN(Cc2ccccc2)CC1 (stereo not drawn)	.	1	9	74*	15	6	-10
Cc1ccc(C2C3C(=O)N(c4ccccc4)C(=O)C3[C@]3(C)C(=O)N(Cc4ccc(-c5ccccc5)cc4)CC(=O)N23)o1 (stereo partly drawn)	.	.	8	.	.	6	.
C[C@@H]1O[C@@H](O[C@@H]2C=C3CCC4C(CC[C@]5(C)[C@@H](c6ccc(=O)oc6)CC[C@]45O)[C@@]3(C)CC2)[C@H](O)[C@H](O)[C@H]1O (stereo partly drawn)	.	-1	.	94*	14	.	94*
Cc1c(NS(=O)(=O)c2ccc(C(=O)NCc3ccccc3)cc2)c(=O)n(-c2ccccc2)n1C	-5	0	7	56*	0	5	1
COc1ccc(/C=C2\SC(=S)N(CCCC(=O)NNC(=O)c3ccccc3O)C2=O)cc1	1	3	.	60*	4	.	74*
Cc1nn(C(C)(C)C)c(C)c1/C=N/OC(=O)Nc1ccc(Cl)cc1	-4	10	.	94*	3	.	93*
Cc1cccc(Nc2nc(N)c([N+](=O)[O-])c(N3CC(C)OC(C)C3)n2)c1 (stereo not drawn)	3	-1	3	-10	1	9	.
O=C1c2ccccc2C(=O)C1c1ccnc2ccccc12	25	2	7	58*	-4	0	40
O=C(c1oc(=O)c2ccccc2c1-c1ccccc1)N1CCC(O)CC1	-5	0	1	68*	-1	4	-21
COc1ccc2c(c1)sc1nc(-c3ccccc3)cn12	16	-1	18	89*	-12	48	89*
O=c1c2ccccc2nc(-c2ccc(Cl)c(Cl)c2)n1O	-3	1	65	2	11	41	.
O=C1C=C(c2ccccc2)CC(c2ccc(Cl)cc2)C1 (stereo not drawn)	.	.	-3	.	.	-11	.
COCCn1c(C)cc(C(=O)COC(=O)c2cccc(O)c2)c1C	-5	25	1	83*	8	9	79*
CC[C@@]1(O)C(=O)OCc2c1cc1n(c2=O)Cc2cc3c(NC(=O)CN)cccc3nc2-1	93*	-2	5	85*	1	5	70*
Nc1nnnn1N=Cc1cc([N+](=O)[O-])ccc1O	.	.	67	.	.	44	.
COc1ccc(C2CC(c3ccccc3)=NN2c2ccc(S(N)(=O)=O)cc2)cc1OC (stereo not drawn)	-4	2	-11	-20	12	-11	.
Clc1ccc(-c2cc(C3CCNCC3)[nH]n2)cc1	-6	-1	-5	-11	4	-4	.
Cc1cnc(NC(=O)COc2ccccc2Cl)s1	5	-1	12	63*	4	13	?
COc1cc(SC)ccc1C(=O)Nc1nc2ccccc2[nH]1	121*	0	.	96*	-3	.	98*
c1c2c(cc3sc(N4CCOCC4)nc13)OCCO2	25	-3	6	56*	-7	-3	?
C(=C\c1ccc2ccccc2n1)/c1ccccc1	20	15	3	58*	-3	17	25
O=C(CSc1nnc(-c2ccc(Br)cc2)o1)Nc1cccc(C(=O)O)c1	1	0	7	71*	12	2	80*
O=C(CCNC(=O)c1ccccc1Cl)NNC(=O)c1ccccc1O	2	1	0	-11	5	2	.
COCCn1c(C)cc(C2=NNC(=NC3CC3)SC2)c1C	20	0	8	92*	10	3	94*

Compound activity (PubChem)
